ELG1 repair inh = inhibitors of ELG1-dependent DNA repair in HEK293T cells; AID 504467; Potency, µM (doses to about 46.1 µM), usual class: inhibitors; HEK293T ELG1-luciferase reporter, luminescence, 16 h; DNA damage induced by 5-fluorouridine; actives 2.3% (n = 330,000); also: nearly all actives have a fitted effect of over 55% in size
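5-Fluorouridine DNA damage + compound/DMSO, 2,000 cells/well, 16 h, 37 °C/5% CO2. ONE-Glo, 30 min RT, luminescence. Readout = decrease in reporter signal.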
RORgamma inh = inhibitors of mouse ROR gamma transcriptional activity; P51450; Drosophila S2 Gal4-RORgamma UAS-luciferase reporter, 20 h; Potency, µM (series often up to 53.6 µM), hits mostly inhibitors; actives 5.4% (n = 310,000); also: nearly all actives have a fitted effect of over 60% in size
Target sequence (P51450 whole entry, looked up, the tested form may be a part): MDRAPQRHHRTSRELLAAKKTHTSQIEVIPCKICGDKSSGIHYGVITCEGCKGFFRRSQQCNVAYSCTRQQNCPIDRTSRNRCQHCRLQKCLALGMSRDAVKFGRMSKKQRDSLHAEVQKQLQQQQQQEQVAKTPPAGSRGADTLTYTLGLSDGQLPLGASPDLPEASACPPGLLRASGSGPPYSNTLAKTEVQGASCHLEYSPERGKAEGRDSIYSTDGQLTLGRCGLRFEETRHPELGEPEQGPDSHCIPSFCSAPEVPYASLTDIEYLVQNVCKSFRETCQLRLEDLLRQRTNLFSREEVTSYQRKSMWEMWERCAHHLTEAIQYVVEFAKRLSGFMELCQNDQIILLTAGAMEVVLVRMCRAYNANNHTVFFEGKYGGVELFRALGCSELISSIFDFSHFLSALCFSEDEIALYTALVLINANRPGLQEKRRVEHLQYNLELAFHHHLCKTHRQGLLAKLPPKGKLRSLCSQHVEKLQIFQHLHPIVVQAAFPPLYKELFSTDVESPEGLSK
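Drosophila Schneider cells stably carrying a metallothionein-driven Gal4 DBD–ROR gamma fusion and a UAS-Photinus luciferase reporter were exposed to compound for 1 hr, then induced with copper sulfate (700 uM final) for 20 hr at ambient temperature before luminescence reading.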
TDP1 cell noCPT = qHTS for Inhibitors of human tyrosyl-DNA phosphodiesterase 1 (TDP1): qHTS in cells in absence of CPT | DT40 Tdp1-/- hTDP1 cells, no CPT, ATP luminescence, 48 h | actives 15% (n = 420,000) | Potency, µM (titrated, usually from 46.2 µM), hits mostly inhibitors | AID 686978, 2013; also: nearly all actives have a fitted effect of over 55% in size
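Camptothecin absent (DMSO only). Human TDP1-complemented DT40 knockout cells, 400 cells/well, 37 °C for minimum 48 hr; ATP measured via CellTiter-Glo, 30 min dark incubation, luminescence.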
DT40 TDP1 CPT = DT40-hTDP1 cell growth loss with CPT | chicken DT40 Tdp1-/-;hTDP1 cells + 20 nM CPT, ATP luminescence, 48 h | Potency, µM (top dose mostly 46.2 µM), actives largely listed as inhibitors | actives 12% (n = 420,000) | AID 686979; also: nearly all actives have a fitted effect of over 55% in size
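Chicken DT40 Tdp1-/- cells stably complemented with human TDP1 were seeded at 400 cells/well in medium containing 20 nM camptothecin, exposed to pin-transferred compounds, and grown at 37 °C for at least 48 hr. Viability was read as ATP luminescence.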
VP16 counter = Gal4-VP16 reporter inhibition counter-screen; Drosophila S2 Gal4-VP16 UAS-luciferase, luminescence, 20 h; Potency, µM (highest dose often 53.6 µM), actives largely listed as inhibitors; actives 3.5% (n = 310,000);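 also: Gal4-VP16 expression switched on by copper sulfate through the metallothionein promoter; nearly all actives have a fitted effect of over 50% in size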
IL-1B inflam inh = inhibitors of inflammasome signaling (IL-1 beta secretion). actives 4.7% (n = 360,000). THP-1 LPS/ATP IL-1B secretion, AlphaLISA, 16 h; active compounds read low. activity change, % at 57.5 µM. AID 743279; in the data active = activity change below about -50%; inconclusive = mostly about -30% to -49%
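THP-1 cells pretreated 1 hr with compounds (up to 57.5 uM final), then stimulated with LPS (250 ng/mL final) plus ATP (1.25 mM final); secreted IL-1B measured by AlphaLISA after 16 hr, decreased signal indicating inhibition.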
Hits are given with their value; 0 = inactive; ? = inconclusive; - = no result given; ! = a repeat was not active; [ ] = dose if it differs, or a comment. The list is not random: actives were taken first. Their share in the collection is about 21%. Unless noted, calls follow the shape of the dose curve; as a rule, active = well fitted curve in the direction sought with a large enough effect; inconclusive = small, poorly fitted or top-dose-only effect, or another doubt; inactive = no such curve, though single readings can be large; an effect the other way counts as inactive or inconclusive.

SMILES	ELG1 repair inh	RORgamma inh	TDP1 cell noCPT	DT40 TDP1 CPT	VP16 counter	IL-1B inflam inh
CCOC(CN1CCN(CC(C)C(=O)c2ccccc2)CC1)c1ccccc1 (stereo unspecified)	-	0	26.6µM	?	0	-
CCOC(=O)[C@]12Cc3cc(OC)ccc3[C@H]1N(Cc1ccccc1)C(=O)c1cc(F)c(F)cc12	-	-	?	?	-	0
COC(=O)C1=C(c2ccccc2OCc2ccccc2)C[C@@H]2CC[C@H]1N2C(=O)NCc1ccc([N+](=O)[O-])cc1	0	-	?	23.1µM	-	-52.6
Cn1cc(C(O)CN2CCCCC2)c2ccccc21 (stereo unspecified)	0	0	0	0	0	0
Oc1c(Br)cc(Br)cc1Oc1ccc(Br)cc1Br	0	?	-	-	0	-
COc1ccc(N2C(=O)/C(=C/c3ccc(N(C)C)o3)C(=O)NC2=S)cc1	?	0	0	0	0	0
COc1ccc2c(c1)CC[C@@H]1[C@@H]2CC[C@]2(C)[C@@H](NCCCCCCN3C(=O)C=CC3=O)CC[C@@H]12	-	-	22.5µM	?	-	-
CN1C(=O)NC(=O)C(N=Nc2ccc(Cl)cc2)C1=O (stereo unspecified)	-	-	?	0	-	0
COC(=O)C1=C(c2cccc3c2S(=O)(=O)c2ccccc2-3)C[C@@H]2CC[C@H]1N2C(=O)N1CCc2cc(OC)c(OC)cc2C1	?	-	21µM	21µM	-	0
CCOc1ccccc1N(CC(=O)NCCc1ccc(OC)cc1)S(=O)(=O)c1ccc(C)cc1	-	-	8.2µM	10.3µM	-	0
CCOc1ccc(N(C(C)C(=O)Nc2cc(Cl)ccc2OC)S(C)(=O)=O)cc1 (stereo unspecified)	-	-	0.517µM	0.581µM	-	-
O=C(c1ccc(Cl)cc1)C1CCCN(Cc2cccc3cccnc23)C1 (stereo unspecified)	0	?	16µM	23µM	0	-50
CCOC(=O)c1[nH]c2ccc(OC)cc2c1C(SCC(=O)O)c1ccc(C(F)(F)F)cc1 (stereo unspecified)	0	0	0	0	0	0
C=CC(=O)OCC(CC)CCCC (stereo unspecified)	-	0	-	-	0	-
CC(=O)OC1CC(OC(C)=O)[C@]2(C)C(CC(OC(C)=O)[C@]3(C)C2CC[C@@]2(C)C(c4ccoc4)C(=O)C4O[C@]432)C1(C)C (stereo partly specified)	-	?	?	?	0	-
CCCCCn1c(=O)c(C(=O)NCCc2ccccc2)c(O)c2ccccc21	0	?	?	?	?	0
N/C(=N/[N+](=O)[O-])N1CCN(C(=O)c2ccc(Cl)cc2)CC1	0	0	0	0	0	0
C=CCN1C(=O)NC(=O)/C(=C\c2ccc(-c3ccccc3[N+](=O)[O-])o2)C1=O	?	0	18.4µM	?	0	-99.6
On1ccccc1=S	?	-	0.0092µM	0.13µM	-	-107.3
CCc1ccc(CNC(=O)c2ccc3c(c2)N=C(C)c2cc(C)ccc2S3)cc1	-	-	5.8µM	11.6µM	-	-
CCOP(=O)(OCC)c1nc(-c2cccc3ccccc23)oc1N1CCCCC1	23.1µM	0	?	20.6µM	0	?
CC(=NNC(=S)N1CC2CCC(CC2)C1)c1nccs1	-	-	0.0259µM	0.0206µM	-	-100.2
C#CCOS(=O)OC1CCCCC1Oc1ccc(C(C)(C)C)cc1 (stereo unspecified)	-	?	0	0	0	-
O=C1NC(=O)N(c2ccccc2)C(=O)/C1=C/c1coc2ccc(O)cc2c1=O	?	0	14.6µM	23.1µM	0	0
c1ccc2c(c1)CCNC2	-	0	-	-	0	-
SMILES	ELG1 repair inh	RORgamma inh	TDP1 cell noCPT	DT40 TDP1 CPT	VP16 counter	IL-1B inflam inh
Cc1ccccc1OCCN=Cc1c(O)n(C)c(=O)n(C)c1=O	?	?	20.6µM	?	0	0
CC(C)[C@H](NC(=O)[C@H](CCC(=O)O)NC(=O)[C@H](Cc1ccccc1)NC(=O)[C@@H](C)NC(=O)[C@@H](N)Cc1ccc(O)cc1)C(=O)N[C@H](C(=O)NCC(N)=O)C(C)C	-	0	-	-	0	-
COC(=O)C1=C(c2ccccc2)C[C@@H]2CC[C@H]1N2C(=O)N1CCCC1	-	-	16.4µM	?	-	0
C=C[C@H]1CN2CC[C@@H]1C[C@H]2[C@@H](O)c1ccnc2ccccc12	-	0	-	-	0	-
Cn1c(=O)oc2cc(S(=O)(=O)N3CCCc4ccccc43)ccc21	?	0	5.8µM	4.11µM	0	0
CCOC(=O)c1c(C)n(Cc2ccccc2)c2ccc(OCC(O)CNC(C)(C)C)cc12 (stereo unspecified)	0	?	18.4µM	?	0	-96.3
C[C@H](N)[C@@H](O)c1ccccc1	-	0[2.98 µM]	-	-	0	-
CC(C)C1CN1CC(O)Cn1ccnc1[N+](=O)[O-] (stereo unspecified)	-	-	?	18.4µM	-	0
O=c1c2ccccc2nc(/C=C/c2cccc3ccccc23)n1-c1ccccc1Cl	-	-	10.3µM	11.6µM	-	-
CN1CCc2cc3c(cc2[C@@H]1[C@@H]1OC(=O)c2c1ccc1c2OCO1)OCO3	-	0	-	-	0	-
CCOC(=O)c1c(NC(NC(=O)CF)C(Cl)(Cl)Cl)sc2c1CCCC2 (stereo unspecified)	0	?	?	13µM	0	0
Cc1cccc(NC(=O)CSc2ccc(-c3ccco3)nn2)c1	0	?	29µM	?	0	0
Cc1c(C(c2ccc(Cl)cc2Cl)c2c(O)c3ccccc3oc2=O)c(=O)n(-c2ccccc2)n1C (stereo unspecified)	?	0	?	?	0[10 µM]	0
COc1ccc(CN2CCc3nc(N4CCN(c5ccc(F)cc5)CC4)ncc3C2)c(OC)c1OC	-	-	4.61µM	5.8µM	-	-
CC(C)OC(=O)c1c(N)n(CC2CCCO2)c2nc3ccccc3nc12 (stereo unspecified)	?	0	?	?	0	0
C=C1C/C(=C/C)C(=O)O[C@@H]2CCN3CC=C(COC(=O)[C@]1(C)O)[C@@H]23	-	0	0	0	0	-
C[C@H]1CN([C@@H](C)CO)C(=O)c2cc(NC(=O)C3CCCCC3)ccc2O[C@H]1CN(C)Cc1ccc(-c2ccccc2)cc1	10.3µM	-	?	?	-	0
COC(=O)C1=C(c2ccc(-c3ccccc3)c(F)c2)C[C@@H]2CC[C@H]1N2C(=O)NCCc1ccccc1	?	-	16.4µM	?	-	0
CN(CC(=O)Nc1ccc(N2CCOCC2)cc1)CC(=O)Nc1cccc(C#N)c1	0	0	0	0	?	0

Bioassay records from PubChem.
